Values joined by “and” are separate entries in the source; they are usually repeats but may differ in a detail not shown here. Equal values may be shown once. Results filed as inconclusive are left out. Active and inactive are the calls of the source. Calls come from the whole dose curve; as a rule, active = well fitted curve in the direction sought with a large enough effect; inconclusive = small, poorly fitted or top-dose-only effect, or another doubt; inactive = no such curve, though single readings can be large; an effect the other way counts as inactive or inconclusive.

The nature of one assay: Identifying Small Molecule Inhibitors of Pancreatic Cancer Stem Cells (SN12C, Spheroid) (AID 1259360).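 For viability (% of control): 100% = DMSO-treated cells and 0% = wells without cells.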 Note: potency is the fitted concentration of half-maximal effect. The settings on record: Potency: SN12C spheroid viability; series mostly up to 46.1 µM; viability (% of control): at the top concentration. The essentials: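 Pre-formed 14-day tumor spheroids or adherent cells dosed and incubated 48 h, 37C, 5% CO2. Viability assessed by CellTiter-Glo.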
For `C=C1C(=CC=C2CCC[C@]3(C)[C@@H]([C@H](C)C=C[C@H](C)C(C)C)CC[C@@H]23)C[C@@H](O)C[C@@H]1O`, the “viability (% of control)” value is 103% (inactive).

In the case of `Clc1ccc2ncc(-c3cccc(NC4CNC4)n3)n2c1`, the “viability (% of control)” value is 91.4% (inactive). As for `C=C1C(=CC=C2CCCC3(C)[C@@H]([C@H](C)C=CC=CC(O)(CC)CC)CC[C@@H]23)C[C@@H](O)C[C@@H]1O` (some centres undefined), the Potency is 18.7 µM (active). With `CNc1nccc(-c2cccnc2Oc2cc(C(=O)Nc3cccc(C(F)(F)F)c3)ccc2C)n1`, the Potency was 18.7 µM (active). Turning to `COc1cc2c(Oc3ccc(NC(=O)C4(C(=O)Nc5ccc(F)cc5)CC4)cc3F)ccnc2cc1OCCCN1CCOCC1`, the Potency is 23.5 µM (active). Turning to `Cc1cc(Nc2cc(N3CCN(C)CC3)nc(C=Cc3ccccc3)n2)n[nH]1`, the “viability (% of control)” value is 80.9% (inactive).

A further assay in a line: Identifying Small Molecule Inhibitors of Pancreatic Cancer Stem Cells (A278, Adherent) (AID 1259361).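 Note: viability read after 48 h compound exposure; nearly all actives have a fitted effect of over 35% in size.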 The settings on record: series mostly up to 46.1 µM; viability (% of control): at the top concentration. The essentials: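 Viability is scored by CellTiter-Glo luminescence 48 h after dosing, expressed as percent activity against vehicle and no-cell references. Spheroid formats rely on cells cultured 14 days in stem cell media beforehand.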
As for `CN1CCN(c2cc(C(=O)Nc3ccc4c(c3)-c3c(c(C(N)=O)nn3-c3ccc(F)cc3)CC4)c(Cl)cn2)CC1`, the IC50 (viability decrease) was 23.5 µM (active). The same measure, in the same setting: as for `O=C(NCCCNc1nc(Nc2cccc(NC(=O)N3CCCC3)c2)ncc1I)c1cccs1`, the figure is 6.62 µM (active) and 14.8 µM (active); as for `Cc1ccc(C(=O)Nc2cccc(C(F)(F)F)c2)cc1-c1ccc2nc(NCCN3CCOCC3)ncc2c1`, 2.64 µM (active).

As to `Nc1nccc(Oc2ccc(NC(=O)c3c[nH]cc(-c4ccc(F)cc4)c3=O)cc2F)c1Cl`, the IC50 (viability decrease) was 23.5 µM (active). The same measure, in the same setting: as for `O=c1[nH]nc(Sc2ncc([N+](=O)[O-])s2)n1-c1ccc2c(c1)OCCO2`, the figure is 26.4 µM (active); as for `COc1cc2c(Oc3ccc(NC(=O)C4(C(=O)Nc5ccc(F)cc5)CC4)cc3F)ccnc2cc1OCCCN1CCOCC1`, 4.69 µM (active); as for `Cc1cc(Nc2cc(N3CCN(C)CC3)nc(C=Cc3ccccc3)n2)n[nH]1`, 2.35 µM (active).

A short description of the next assay: Identifying Small Molecule Inhibitors of Pancreatic Cancer Stem Cells (Panc1, Adherent) (AID 1259362).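 For viability, % of control: compound exposure lasted 48 h before the viability read; plate controls were DMSO-treated cells for no effect and cell-free media wells for full effect.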 Note: potency is the fitted concentration of half-maximal effect. The settings on record: Potency: viability; series mostly up to 46.1 µM; viability, % of control: at the top concentration. The essentials:
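Luminescent ATP readout (CellTiter-Glo) quantifies surviving cells after a 48 h drug incubation. Normalization uses DMSO wells as no inhibition and media-only wells as full inhibition; bortezomib served as positive control.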
As for `O=C(NCCCNc1nc(Nc2cccc(NC(=O)N3CCCC3)c2)ncc1I)c1cccs1`, the Potency is 11.8 µM (active) and 16.6 µM (active). The same measure, in the same setting: as for `Cc1ccc(C(=O)Nc2cccc(C(F)(F)F)c2)cc1-c1ccc2nc(NCCN3CCOCC3)ncc2c1`, the figure is 11.8 µM (active); as for `C=C1C(=CC=C2CCC[C@]3(C)[C@@H]([C@H](C)C=C[C@H](C)C(C)C)CC[C@@H]23)C[C@@H](O)C[C@@H]1O`, 26.4 µM (active). For the compound `Nc1nccc(Oc2ccc(NC(=O)c3c[nH]cc(-c4ccc(F)cc4)c3=O)cc2F)c1Cl`, the “viability, % of control” value was 75.3% (inactive). Consider `Clc1ccc2ncc(-c3cccc(NC4CNC4)n3)n2c1`, for which the “viability, % of control” value was 137% (inactive). As for `CC(C)(C)c1cc(C(C)(C)C)c(NC(=O)c2c[nH]c3ccccc3c2=O)cc1O`, the Potency is 23.5 µM (active).

Source of the values: PubChem BioAssay (NCATS).
